{"source": "PubChem BioAssay (Tox21)", "note": "Results filed as inconclusive are left out. Where a call stands in place of a potency, no number is given. The source made the active and inactive calls. Calls follow the shape of the dose curve; as a rule, active = well fitted inhibition curve with a large enough effect in the signal ratio in the repeat runs (not every such curve was filed as active); inconclusive = weak or mixed curves, or effect the other way; inactive = no such curve, though single readings can be large or run the other way; the % refers to the signal ratio."}
{"biological_target": "Vitamin D3 receptor (Homo sapiens) (UniProt P11473)", "sequence (P11473 whole entry, looked up)": "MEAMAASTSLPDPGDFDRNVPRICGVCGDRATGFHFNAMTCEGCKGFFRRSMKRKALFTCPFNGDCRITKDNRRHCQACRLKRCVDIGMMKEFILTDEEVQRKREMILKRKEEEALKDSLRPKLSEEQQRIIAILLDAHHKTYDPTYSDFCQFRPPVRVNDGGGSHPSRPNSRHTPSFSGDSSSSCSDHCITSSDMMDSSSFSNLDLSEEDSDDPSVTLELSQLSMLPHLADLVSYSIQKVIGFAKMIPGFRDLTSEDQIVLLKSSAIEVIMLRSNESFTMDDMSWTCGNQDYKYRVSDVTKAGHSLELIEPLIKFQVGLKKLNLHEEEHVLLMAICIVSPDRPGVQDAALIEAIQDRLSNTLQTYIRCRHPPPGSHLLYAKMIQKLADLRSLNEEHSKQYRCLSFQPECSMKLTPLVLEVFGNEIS", "experiment": "qHTS assay to identify small molecule antagonists of the vitamin D receptor (VDR) signaling pathway (AID 743223)", "settings": "VDR-UAS-bla HEK293T, beta-lactamase FRET ratio, 16 h; series mostly up to 61 µM", "in_short": "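Beta-lactamase activity in VDR-bla cells is measured by FRET substrate fluorescence (2 h, room temperature) after cells spend 16 h at 37C with test compound and 3 nM final 1alpha,25-dihydroxyvitamin D3.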"}
{"smiles": "O=C(O)c1ccc2cc(C(=O)O)ccc2c1", "Potency": "inactive"}
{"smiles": "CCC(C)(CCC(C)C)C(=O)[O][Sn]([CH3])([CH3])[O]C(=O)C(C)(CC)CCC(C)C", "note": "(stereo unspecified)", "Potency": "inactive"}
{"smiles": "CCN(CCN)c1cccc(C)c1", "Potency": "inactive"}
{"smiles": "CC(C)(C)c1ccc(C(O)CCCN2CCC(C(O)(c3ccccc3)c3ccccc3)CC2)cc1", "note": "(stereo unspecified)", "Potency": "inactive"}
{"smiles": "COc1cc(/C=C/c2ccccc2)oc(=O)c1", "Potency": "inactive"}
{"smiles": "CCCC(=O)OCOC(=O)C1=C(C)NC(C)=C(C(=O)OC)C1c1cccc(Cl)c1Cl", "note": "(stereo unspecified)", "Potency": "inactive"}
{"smiles": "CCO[Si](OCC)(OCC)OCC", "Potency": "inactive"}
{"smiles": "Oc1ccccc1O", "Potency": "inactive"}
{"smiles": "OC1CCCc2ccccc21", "note": "(stereo unspecified)", "Potency": "inactive"}
{"smiles": "O=C(/C=C/c1ccc(O)c(O)c1)O[C@@H](C(=O)O)[C@@H](OC(=O)/C=C/c1ccc(O)c(O)c1)C(=O)O", "Potency": "inactive"}
{"smiles": "O=C(Nc1ccc2c(O)c(N=Nc3ccc(N=Nc4ccc(S(=O)(=O)O)cc4)cc3)c(S(=O)(=O)O)cc2c1)c1ccccc1", "Potency": "inactive"}
{"smiles": "CCCCCCC1CCCC(=O)O1", "note": "(stereo unspecified)", "Potency": "inactive"}
{"smiles": "CCOC(=O)Cn1cccc1-c1nc(-c2ccc(OC)cc2)c(-c2ccc(OC)cc2)s1", "Potency": "inactive"}
{"smiles": "NC(=S)NC(N)=S", "Potency": "inactive"}
{"smiles": "CC(C)NC[C@@H](O)COc1ccc(CC(N)=O)cc1", "Potency": "inactive"}
{"smiles": "CCCCC(CC)CN1CN(CC(CC)CCCC)CC(C)(N)C1", "note": "(stereo unspecified)", "Potency": "inactive"}
